Laboratory results reported in PubChem BioAssay AID1159580 (chemical genetic matrix, 2015).
Where “and” joins values, the source holds several entries; their conditions need not be identical. Identical values can stand only once. Among all 5,500 compounds or so, about 2,000 (36%) were called active. Another 18% or so got no clear call; they are omitted. Cut-off read from the data, not from the text of the source: active = normalized growth mostly below about 0.91 (no sharp cut-off); inconclusive = no clear call, values can overlap the other calls; inactive = mostly above about 0.92. Some of the results follow.

Experiment: chemical genetic growth profiling, strain panel (AID 1159580);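 note: tested at 20 µM; growth read once vehicle control cultures reached saturation at 30 °C; 1 = growth at the plate median or of vehicle wells; lower values mean less growth of the strain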
Conditions: S. cerevisiae deletion strains, growth OD

Measured: normalized growth

C[N+](C)(C)CC(=O)[O-]
inactive: locus YAL013W, strain DEP1, stronger effect = lower value 0.992 | locus YAL021C, strain ccr4, stronger effect = lower value 0.993 | locus YAL026C, strain drs2, stronger effect = lower value 0.983 | locus YAL030W, strain snc1, stronger effect = lower value 1 | locus YBL061C, strain skt5, stronger effect = lower value 0.978 | locus YBR009C, strain hhf1, stronger effect = lower value 1 | locus YBR021W, strain FUR4, stronger effect = lower value 1.16 | locus YBR023C, strain chs3, stronger effect = lower value 0.998 | locus YBR171W, strain sec66, stronger effect = lower value 0.981 | locus YBR229C, strain ROT2, stronger effect = lower value 0.993 | locus YBR231C, strain swc5, stronger effect = lower value 0.969 | locus YBR279W, strain paf1, stronger effect = lower value 0.997 | locus YCL011C, strain gbp2, stronger effect = lower value 0.982 | locus YCL016C, strain dcc1, stronger effect = lower value 1 | locus YCL029C, strain bik1, stronger effect = lower value 0.982 | locus YCL061C, strain MRC1, stronger effect = lower value 0.972 | locus YCL069W, strain vba3, stronger effect = lower value 0.997 | locus YCR088W, strain abp1, stronger effect = lower value 0.996 | locus YDL005C, strain med2, stronger effect = lower value 0.959 | locus YDL035C, strain GPR1, stronger effect = lower value 0.994 | locus YDL040C, strain nat1, stronger effect = lower value 0.988 | locus YDL074C, strain BRE1, stronger effect = lower value 0.949 | locus YDL101C, strain DUN1, stronger effect = lower value 0.998 | locus YDL134C, strain PPH21, stronger effect = lower value 1.01 | locus YDL185W, strain tfp1, stronger effect = lower value 0.95 | locus YDL192W, strain arf1, stronger effect = lower value 0.985 | locus YDR001C, strain nth1, stronger effect = lower value 0.957 | locus YDR069C, strain doa4, stronger effect = lower value 0.955 | locus YDR101C, strain arx1, stronger effect = lower value 0.969 | locus YDR137W, strain rgp1, stronger effect = lower value 1.02 | locus YDR150W, strain NUM1, stronger effect = lower value 0.981 | locus YDR159W, strain sac3, stronger effect = lower value 0.978 | locus YDR162C, strain NBP2, stronger effect = lower value 0.996 | locus YDR195W, strain ref2 0.974 | locus YDR297W, strain sur2, stronger effect = lower value 0.994 | locus YDR318W, strain mcm21, stronger effect = lower value 0.992 | locus YDR334W, strain swr1, stronger effect = lower value 0.939 | locus YDR335W, strain msn5, stronger effect = lower value 0.964 | locus YDR388W, stronger effect = lower value 0.997 | locus YDR392W, strain spt3, stronger effect = lower value 1 | locus YDR502C, strain sam2, stronger effect = lower value 0.986 | locus YEL003W, strain gim4, stronger effect = lower value 0.99 | locus YEL037C, strain rad23, stronger effect = lower value 0.989 | locus YEL061C, strain CIN8 (second series), stronger effect = lower value 0.992 | locus YEL061C, strain CIN8, stronger effect = lower value 0.996 | locus YER015W, strain faa2, stronger effect = lower value 0.993 | locus YER016W, strain bim1, stronger effect = lower value 1.02 | locus YER110C, stronger effect = lower value 0.985 | locus YER111C, strain swi4, stronger effect = lower value 0.992 | locus YER155C, strain BEM2 (second series), stronger effect = lower value 0.987 | locus YER155C, strain BEM2, stronger effect = lower value 0.996 | locus YER167W, strain BCK2, stronger effect = lower value 0.993 | locus YFR010W, strain ubp6, stronger effect = lower value 0.958 | locus YGL078C, strain dbp3, stronger effect = lower value 0.998 | locus YGL086W, strain mad1, stronger effect = lower value 1.01 | locus YGL167C, strain pmr1, stronger effect = lower value 0.978 | locus YGL173C, strain kem1, stronger effect = lower value 1 | locus YGL227W, strain vid30, stronger effect = lower value 0.968 | locus YGL240W, strain doc1, stronger effect = lower value 0.981 | locus YGL248W, strain PDE1, stronger effect = lower value 0.989 | locus YGL253W, strain hxk2, stronger effect = lower value 0.962 | locus YGR078C, strain PAC10, stronger effect = lower value 0.955 | locus YGR135W, strain pre9, stronger effect = lower value 0.984 | locus YGR229C, strain SMI1, stronger effect = lower value 0.979 | locus YGR252W, strain gcn5, stronger effect = lower value 1.19 | locus YHR013C, strain ard1, stronger effect = lower value 0.992 | locus YHR027C, strain rpn1, stronger effect = lower value 0.983 | locus YHR030C, strain SLT2, stronger effect = lower value 0.993 and 0.982 | locus YHR079C, strain IRE1 (second series), stronger effect = lower value 0.982 | locus YHR079C, strain IRE1, stronger effect = lower value 0.989 | locus YHR094C, strain hxt1, stronger effect = lower value 0.973 | locus YHR129C, strain ARP1, stronger effect = lower value 0.994 | locus YHR142W, strain chs7, stronger effect = lower value 0.963 | locus YHR200W, strain rpn10, stronger effect = lower value 0.978 | locus YIL066C, strain RNR3, stronger effect = lower value 0.983 | locus YIL073C, strain SPO22, stronger effect = lower value 0.94 | locus YIL125W, strain kgd1, stronger effect = lower value 0.988 | locus YIR030C, strain dcg1, stronger effect = lower value 0.994 | locus YJL092W, strain hpr5, stronger effect = lower value 0.989 | locus YJL095W, strain BCK1 (second series), stronger effect = lower value 0.979 | locus YJL095W, strain BCK1, stronger effect = lower value 0.987 and 0.995 | locus YJL115W, strain asf1, stronger effect = lower value 0.966 | locus YJL129C, strain trk1, stronger effect = lower value 0.958 | locus YJL134W, strain LCB3, stronger effect = lower value 1 | locus YJL154C, strain vps35, stronger effect = lower value 0.963 | locus YJL164C, strain tpk1, stronger effect = lower value 1.01 | locus YJL166W, strain qcr8, stronger effect = lower value 0.978 | locus YJL168C, strain set2, stronger effect = lower value 0.992 | locus YJL187C, strain SWE1 (second series), stronger effect = lower value 0.988 | locus YJL187C, strain SWE1, stronger effect = lower value 0.964 | locus YJR043C, strain POL32, stronger effect = lower value 0.998 | locus YJR066W, strain TOR1, stronger effect = lower value 0.948
